Test results from PubChem BioAssay AID504707 (The Scripps Research Institute Molecular Screening Center, 2011).
In all, about 340,000 compounds went through this assay and about 280 (0.082%) were called active. The list comes from a sample in which actives are over-represented; it also holds similar structures and randomly drawn compounds. Values without a mark were called inactive.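 Rule for the calls: active = percent activation above the mean of all tested compounds plus 3 SD (cut at about 19% in these data); inactive = the rest.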

The compounds below were run against cAMP-dependent protein kinase type I-alpha regulatory subunit (Bos taurus) + cAMP-dependent protein kinase catalytic subunit beta (Mus musculus) (UniProt P00514+P68181) (assay: activators of PKA-R1A holoenzyme, primary screen, biochemical, fluorescence polarization, Cy5-IP20, bovine R1A, mouse PKAc (AID 504707;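 note: higher means more PKAc released from R1A so a rise in polarization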)). Details: PKA-R1A dissociation, at 11.4 µM, hits give high values, scaled: DMSO 0%, 113 µM cGMP 100%.

| Compound | activation |
| --- | --- |
| C[C@@H]1CN([C@H](C)CO)S(=O)(=O)c2ccc(C#CC3CCCCC3)cc2O[C@H]1CN(C)C(=O)Cc1ccncc1 | -5.17% |
| OCC1OC(n2cnc3c(N4CCCC4)ncnc32)C(O)C1O (configuration not stated) | 2.45% |
| NC1=CC(=O)C(=O)c2cccnc21 | 0.52% |
| COc1ccc(NC(=O)c2ccc(C#CC(C)(C)O)cc2)cc1 | 23.1% (active) |
| O=C1[C@H]2[C@@H](c3ccc(C(F)(F)F)cc3)N[C@]3(CCCN(Cc4ccc(Br)cc4)C3=O)[C@H]2C(=O)N1Cc1ccccc1 | -1.26% |
| COc1ccc(Cl)cc1NC(=O)CN(C)C(=O)c1cn(-c2ccccc2)nc1-c1cccs1 | -7.71% |
| O=C(COc1ccc(S(=O)(=O)N2CCCC2)cc1[N+](=O)[O-])N1CCCCC1 | -0.2% |
| COc1ccc(C(CNC(=O)CSc2ccccc2)N2CCOCC2)cc1 (configuration not stated) | -7.96% |
| Cn1c(CCN2CCN(c3ccccn3)CC2)nc2cc(NS(=O)(=O)c3ccc(F)cc3)ccc21 | -5.08% |
| O=C1c2ccccc2-c2ccccc2NC1O (configuration not stated) | 10.3% |
| O=C(COC(=O)c1cccc(Cl)c1Cl)NC1CCCCCC1 | -4.58% |
| N#Cc1ccccc1CN1C(=O)S/C(=C/c2cccn2-c2cccc(C(=O)O)c2)C1=O | 26.4% (active) |
| COn1c(=O)c(=O)n(OC)c2ccccc21 | -14.3% |
| COc1ccc(CN2CC(C(=O)NC3CCCCC3)CC2=O)cc1 (configuration not stated) | 6.81% |
| CCc1nc2c(=O)[nH]cnc2o1 | 12.2% |
| O=C(CN1C(=O)NC2(CCc3ccccc32)C1=O)NC1CCCCC1 (configuration not stated) | -0.6% |
| COc1ccccc1N1CC(C(=O)Nc2nnc(SCC(=O)NC(C)C)s2)CC1=O (configuration not stated) | 24.3% (active) |
| O=C1CC[C@@H](C(=O)N2CSC[C@@H]2C(=O)Nc2ccc(C(F)(F)F)cc2)N1 | 0.56% |
| COc1ccc(CNc2nnnn2C)cc1 | 19.2% (active) |
| COc1ccc(S(=O)(=O)N(C)C)cc1NC(=O)COC(=O)c1n[nH]c2ccccc12 | 0.55% |
| CCOc1cc(C(=O)Nc2c(C)ccc3nsnc23)cc(OCC)c1OCC | 19.5% (active) |
| O=C(OCc1ccccc1)N1CCC2CC1c1ccc(-c3ccc4c(c3)OCO4)cc12 (configuration not stated) | -1.02% |
| Cc1cc(/C=C2/SC(=O)N(CC(=O)N3CCCC3)C2=O)c(C)n1C | -2.71% |
| CN1CCN(S(=O)(=O)c2cccc(C(=O)Nc3sccc3C#N)c2)CC1 | -12.1% |
| N#CCCC(C#N)(c1cccnc1)N1CCOCC1 (configuration not stated) | 9.19% |
| COCOCCn1cc(CN2CCS(=O)(=O)N(Cc3ccc(-c4ccccc4)cc3)C(CC(C)C)C2=O)nn1 (configuration not stated) | -7.1% |

| Compound | activation |
| --- | --- |
| CCCCCC(=O)N1C[C@H](O)[C@@H](n2cc(COC(=O)c3ccccc3)nn2)C[C@@H]1c1ccc(C)cc1 | 1.28% |
| COc1cccc(NC(=O)N(C)C[C@@H]2Oc3ncc(Br)cc3C(=O)N([C@@H](C)CO)C[C@H]2C)c1 | -5.28% |
| CCc1nnc(NC(=O)c2ccco2)s1 | -1.79% |
| CCCn1nnnc1NCc1ccc(OC)cc1 | -2.85% |
| COc1ccc(N)cc1NC(=O)CN1CCOCC1 | 8.37% |
| CC(=O)Nc1ccc(SCC(=O)NC(=O)c2ccc(Cl)cc2)cc1 | 2.13% |
| COc1ccc(-c2ccc(CN3C(C(C)C)C(=O)N(Cc4cn(CC5CCCCC5)nn4)CCS3(=O)=O)cc2)cn1 (configuration not stated) | 6.26% |
| COc1ccc2c(c1)CCCO[C@]21O[C@H](CCO)C[C@H](O)[C@H]1O | -17.7% |
| O=C(O)C1=C(C(=O)O)C2CCC1C2 | 7.53% |
| O=C(ON=C1CCN(S(=O)(=O)c2ccccc2)CC1)c1ccc(Cl)cc1 | 6.75% |
| O=C(CSc1ccc(Cl)cc1)NC1CC1 | -0.65% |
| O=C(C[C@H]1C[C@@H]2c3cc(NC(=O)C4CCC4)ccc3O[C@@H]2[C@H](CO)O1)NC1CCCCC1 | -5.02% |
| C[C@@H]1CCCCO[C@H](CN(C)Cc2ccccc2)[C@@H](C)CN([C@H](C)CO)C(=O)c2cc(NS(=O)(=O)c3ccc(Cl)cc3)ccc2O1 | -4.59% |
| CCOC(=O)C1(O)CC(C)=NN1C(=O)c1cccc(Br)c1 (configuration not stated) | -8.67% |
| CC1=C(C(=O)N2CCOCC2)CC(CC(=O)NCc2cccc3ccccc23)C(=O)N1CCC1=CCCCC1 (configuration not stated) | -16.2% |
| Cc1ccc2nc3c(cc(C(=O)NCCc4ccccc4)c(=N)n3CC3CCCO3)c(=O)n2c1 (configuration not stated) | 20.5% (active) |
| CCOc1cc(C(=O)Nc2ccc(S(=O)(=O)Nc3cnc4ccccc4n3)cc2)cc(OCC)c1OCC | -1.58% |
| O[C@@H]1C[C@H](c2ccccc2)N(Cc2cccs2)C[C@H]1n1cc(C2CC2)nn1 | 8.01% |
| CC(C)CCNc1nc(N2CCCC2)c2c(c1C#N)CCN(C)C2 | 6.18% |
| Cc1ccc(-c2ccc(CN3C(C(C)C)C(=O)N(Cc4cn(CCC5OCCCO5)nn4)CCS3(=O)=O)cc2)cc1 (configuration not stated) | -3.03% |
| CCN(CC)C(=O)C1=C(C)N(Cc2ccc(F)cc2)C(=O)C(CC(=O)NC2CCCC2)C1 (configuration not stated) | 12.1% |
| Cc1ccc(S(=O)(=O)NN=C2CC(C)(C)CC(=O)C2(C)C)cc1 | -0.8% |
| O=C(Nc1ccc(Cl)cn1)c1ccccc1-c1ccccc1 | -2.35% |
| CCn1c(SCC(=O)N(C)C2CCS(=O)(=O)C2)nnc1-c1cccs1 (configuration not stated) | 0.15% |
| Cc1ccc(C(=O)O)cc1-c1ccc(/C=C2\SC(=O)N(CC(=O)Nc3ccc4c(c3)OCO4)C2=O)o1 | 0.69% |
| CCc1ccccc1OCC(=O)Nc1nnc(C2CC2)s1 | 8.59% |
